Measured values from PubChem BioAssay AID1159580 (chemical genetic matrix, 2015).
Hit rate of the full screen: of about 5,500 compounds, about 2,000 (36%) were called active. Inconclusive results (about 18%) are left out. Rule as the data show it: active = normalized growth mostly below about 0.91 (no sharp cut-off); inconclusive = no clear call, values can overlap the other calls; inactive = mostly above about 0.92. Some of the results follow.

Test: chemical genetic growth profiling, strain panel (AID 1159580);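 also: tested at 20 µM; growth read once vehicle control cultures reached saturation at 30 °C; 1 = growth at the plate median or of vehicle wells; lower values mean less growth of the strain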
Conditions: growth OD

Measured: normalized growth

CC(C)c1c(O)c(-c2cc3c(c(C(C)C)c2O)CCC2C(C)(C)CCC[C@]32C)cc2c1CCC1C(C)(C)CCC[C@]21C (some centres not stated)
inactive: S. cerevisiae deletion strains, locus YJR075W, strain HOC1, active compounds read low 1.01 | S. cerevisiae deletion strains, locus YKL009W, strain mrt4, active compounds read low 1.06 | S. cerevisiae deletion strains, locus YKL068W, active compounds read low 1.01 | S. cerevisiae deletion strains, locus YKL085W, strain MDH1 (second series), active compounds read low 1.07 | S. cerevisiae deletion strains, locus YKL085W, strain MDH1, active compounds read low 1.07 | S. cerevisiae deletion strains, locus YKL160W, strain elf1, active compounds read low 0.984 | S. cerevisiae deletion strains, locus YKL190W, strain CNB1, active compounds read low 1.01 | S. cerevisiae deletion strains, locus YKR001C, strain vps1, active compounds read low 1.03 | S. cerevisiae deletion strains, locus YKR026C, strain gcn3, active compounds read low 0.993 | S. cerevisiae deletion strains, locus YKR091W, strain srl3, active compounds read low 0.971 | S. cerevisiae deletion strains, locus YLL001W, strain dnm1, active compounds read low 1.01 | S. cerevisiae deletion strains, locus YLL026W, active compounds read low 0.997 | S. cerevisiae deletion strains, locus YLL041C, strain sdh2, active compounds read low 1.02 | S. cerevisiae deletion strains, locus YLR027C, strain aat2, active compounds read low 0.983 | S. cerevisiae deletion strains, locus YLR039C, strain RIC1, active compounds read low 1.07 | S. cerevisiae deletion strains, locus YLR058C, strain SHM2, active compounds read low 1.02 | S. cerevisiae deletion strains, locus YLR102C, strain apc9, active compounds read low 1.02 | S. cerevisiae deletion strains, locus YLR113W, strain HOG1, active compounds read low 0.996 | S. cerevisiae deletion strains, locus YLR221C, strain rsa3, active compounds read low 1.02 | S. cerevisiae deletion strains, locus YLR258W, strain gsy2, active compounds read low 0.974 | S. cerevisiae deletion strains, locus YLR262C, strain YPT6 (second series), active compounds read low 0.987 | S. cerevisiae deletion strains, locus YLR262C, strain YPT6, active compounds read low 1.05 | S. cerevisiae deletion strains, locus YLR268W, strain sec22, active compounds read low 1.01 | S. cerevisiae deletion strains, locus YLR320W, strain mms22, active compounds read low 1.02 | S. cerevisiae deletion strains, locus YLR330W, strain CHS5, active compounds read low 1.01 | S. cerevisiae deletion strains, locus YLR342W, strain FKS1 (second series), active compounds read low 1.04 | S. cerevisiae deletion strains, locus YLR342W, strain FKS1, active compounds read low 0.99 | S. cerevisiae deletion strains, locus YLR357W, strain rsc2, active compounds read low 0.976 | S. cerevisiae deletion strains, locus YLR370C, strain arc18, active compounds read low 0.982 | S. cerevisiae deletion strains, locus YLR371W, strain rom2, active compounds read low 1.02 | S. cerevisiae deletion strains, locus YLR384C, strain iki3, active compounds read low 0.972 | S. cerevisiae deletion strains, locus YLR418C, strain cdc73, active compounds read low 1.01 | S. cerevisiae deletion strains, locus YML016C, strain PPZ1, active compounds read low 1.02 | S. cerevisiae deletion strains, locus YML032C, strain rad52, active compounds read low 1.03 | S. cerevisiae deletion strains, locus YML120C, strain ndi1, active compounds read low 1 | S. cerevisiae deletion strains, locus YML124C, strain tub3, active compounds read low 1.01 | S. cerevisiae deletion strains, locus YMR058W, strain fet3, active compounds read low 0.982 | S. cerevisiae deletion strains, locus YMR078C, strain ctf18, active compounds read low 1.01 | S. cerevisiae deletion strains, locus YMR125W, strain sto1, active compounds read low 0.968 | S. cerevisiae deletion strains, locus YMR129W, active compounds read low 0.98 | S. cerevisiae deletion strains, locus YMR205C, strain PFK2, active compounds read low 0.973 | S. cerevisiae deletion strains, locus YMR223W, strain ubp8, active compounds read low 1.03 | S. cerevisiae deletion strains, locus YMR231W, strain pep5, active compounds read low 1.04 | S. cerevisiae deletion strains, locus YMR263W, strain SAP30, active compounds read low 1.02 | S. cerevisiae deletion strains, locus YMR307W, strain GAS1, active compounds read low 1.03 | S. cerevisiae deletion strains, locus YNL067W, strain RPL9B, active compounds read low 1.02 | S. cerevisiae deletion strains, locus YNL071W, strain lat1, active compounds read low 0.995 | S. cerevisiae deletion strains, locus YNL128W, strain TEP1, active compounds read low 1.01 | S. cerevisiae deletion strains, locus YNL153C, strain GIM3, active compounds read low 0.998 | S. cerevisiae deletion strains, locus YNL183C, strain NPR1, active compounds read low 0.946 | S. cerevisiae deletion strains, locus YNL209W, strain ssb2, active compounds read low 0.986 | S. cerevisiae deletion strains, locus YNL233W, strain BNI4, active compounds read low 0.999 | S. cerevisiae deletion strains, locus YNL248C, strain rpa49, active compounds read low 0.953 | S. cerevisiae deletion strains, locus YNL250W, strain rad50, active compounds read low 1.02 | S. cerevisiae deletion strains, locus YNL271C, strain bni1, active compounds read low 1.03 | S. cerevisiae deletion strains, locus YNL298W, strain CLA4, active compounds read low 1.03 | S. cerevisiae deletion strains, locus YNL307C, strain MCK1, active compounds read low 1.04 | S. cerevisiae deletion strains, locus YNL322C, strain KRE1 (second series), active compounds read low 0.963 | S. cerevisiae deletion strains, locus YNL322C, strain KRE1, active compounds read low 1.02 | S. cerevisiae deletion strains, locus YNR049C, strain mso1, active compounds read low 0.963 | S. cerevisiae deletion strains, locus YNR052C, strain pop2, active compounds read low 1.02 | S. cerevisiae deletion strains, locus YOL006C, strain TOP1, active compounds read low 1.06 | S. cerevisiae deletion strains, locus YOL012C, strain htz1 0.995 | S. cerevisiae deletion strains, locus YOL147C, strain pex11, active compounds read low 1.01 | S. cerevisiae deletion strains, locus YOR001W, strain rrp6, active compounds read low 1.02 | S. cerevisiae deletion strains, locus YOR061W, strain CKA2, active compounds read low 1.02 | S. cerevisiae deletion strains, locus YOR069W, strain VPS5, active compounds read low 1.01 | S. cerevisiae deletion strains, locus YOR070C, strain gyp1, active compounds read low 0.989 | S. cerevisiae deletion strains, locus YOR080W, strain dia2, active compounds read low 0.953 | S. cerevisiae deletion strains, locus YOR083W, strain WHI5, active compounds read low 0.997 | S. cerevisiae deletion strains, locus YOR106W, strain vam3, active compounds read low 0.985 | S. cerevisiae deletion strains, locus YOR136W, strain idh2, active compounds read low 1.01 | S. cerevisiae deletion strains, locus YOR144C, strain elg1, active compounds read low 1.01 | S. cerevisiae deletion strains, locus YOR184W, strain ser1, active compounds read low 1.04 | S. cerevisiae deletion strains, locus YOR231W, strain MKK1, active compounds read low 0.958 | S. cerevisiae deletion strains, locus YOR265W, strain rbl2, active compounds read low 1 | S. cerevisiae deletion strains, locus YOR270C, strain vph1, active compounds read low 1 | S. cerevisiae deletion strains, locus YOR290C, strain snf2, active compounds read low 0.957 | S. cerevisiae deletion strains, locus YOR316C, strain cot1, active compounds read low 1.02 | S. cerevisiae deletion strains, locus YPL051W, strain arl3, active compounds read low 0.999 | S. cerevisiae deletion strains, locus YPL055C, strain LGE1, active compounds read low 1.02 | S. cerevisiae deletion strains, locus YPL078C, strain atp4, active compounds read low 0.986 | S. cerevisiae deletion strains, locus YPL106C, strain sse1, active compounds read low 0.948 | S. cerevisiae deletion strains, locus YPL240C, strain hsp82, active compounds read low 0.996 | S. cerevisiae deletion strains, locus YPL241C, strain CIN2, active compounds read low 1.02 | S. cerevisiae deletion strains, locus YPL256C, strain CLN2, active compounds read low 0.949 | S. cerevisiae deletion strains, locus YPR119W, strain clb2, active compounds read low 1.01 | S. cerevisiae deletion strains, locus YPR141C, strain kar3, active compounds read low 1.02 | S. cerevisiae deletion strains, locus YPR163C, strain tif3, active compounds read low 1.01 | S. cerevisiae deletion strains, locus YPR167C, strain met16, active compounds read low 1.02 | S. cerevisiae deletion strains, strain wtn01, active compounds read low 1.02 | S. cerevisiae strains, strain wild type, active compounds read low 1.02
